TGFb SMAD3 inh: blocks TGF-b signaling; HepG2 CAGA-GFP TGF-b/SMAD3 reporter, GFP fluorescence, 18 h; TGF-beta stimulated, 500 pg/mL final; Potency, µM (series often up to 46.1 µM), for inactives: at the top dose activity, negative = inhibition, usual class: inhibitors; 1.2% of 410,000 active; note: % is set by controls: 0 for no effect and ±100 for the full control effect; nearly all actives have a fitted effect of over 65% in size
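Read-out: total well GFP (ex488/em500-530) summed from mean per-cell fluorescence. Cells: HEPG2 CAGA-GFP, 1% FBS DMEM, 18 h at 37 degrees C with 500 pg/mL final TGF-beta. Unstimulated wells served as the full-inhibition control; stimulated DMSO wells = 0%.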
S2 tox: viability counter-screen for ATXN expression inhibitors; 0.49% of 400,000 active; S2 cells (HEK-293 line with an ATXN2-luciferase reporter) viability, CellTiter-Fluor protease fluorescence, 24 h; Potency, µM (series often up to 56.7 µM), most hits filed as cytotoxic; AID 651635; note: nearly all actives have a fitted effect of over 40% in size
HepG2 viability: kills HepG2 cells in TGF-b inhibitor counter-screen; Potency, µM (top dose mostly 46.1 µM), inactives show at the highest dose activity change, negative = cytotoxicity, actives largely listed as cytotoxic; 0.76% of 410,000 active; AID 588856; HepG2 CAGA-GFP viability, ATP luminescence, 18 h
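HepG2 CAGA-GFP cells (1000/well, DMEM with 1% FBS) received compound, then TGF-beta at 500 pg/mL final, and were incubated 18 hours at 37 degrees C. Viability was read by CellTiter-Glo luminescence. Media-only wells were set as complete cell-killing and DMSO as no toxicity.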
12-LOX inh: ALOX12 (human) lipoxygenase inhibition; P18054; purified 12hLO, xylenol orange hydroperoxide absorbance; Potency, µM (series often up to 108 µM), for the others: at the top dose activity change, negative = inhibition, actives largely listed as inhibitors; 1.1% of 580,000 active; AID 1671190; note: % is set by controls: 0 for no effect and ±100 for the full control effect
Target sequence (P18054 whole entry, looked up): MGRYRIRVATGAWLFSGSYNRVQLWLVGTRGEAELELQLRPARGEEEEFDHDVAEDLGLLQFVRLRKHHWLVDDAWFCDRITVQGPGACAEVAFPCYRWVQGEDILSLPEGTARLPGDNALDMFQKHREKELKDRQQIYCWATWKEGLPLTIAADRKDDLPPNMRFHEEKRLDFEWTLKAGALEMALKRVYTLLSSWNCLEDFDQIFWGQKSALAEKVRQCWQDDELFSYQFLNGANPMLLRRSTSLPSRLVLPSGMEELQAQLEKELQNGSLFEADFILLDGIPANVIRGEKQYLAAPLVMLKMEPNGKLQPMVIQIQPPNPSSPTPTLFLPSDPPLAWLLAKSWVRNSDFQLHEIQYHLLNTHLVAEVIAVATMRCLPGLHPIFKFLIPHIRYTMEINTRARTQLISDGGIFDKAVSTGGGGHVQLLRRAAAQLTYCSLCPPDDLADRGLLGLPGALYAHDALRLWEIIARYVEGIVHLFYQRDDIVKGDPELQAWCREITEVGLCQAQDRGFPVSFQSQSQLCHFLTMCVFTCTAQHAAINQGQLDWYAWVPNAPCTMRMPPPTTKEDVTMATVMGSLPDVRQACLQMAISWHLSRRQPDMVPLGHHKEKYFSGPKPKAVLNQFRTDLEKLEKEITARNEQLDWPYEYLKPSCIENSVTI
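Purified human 12hLO at 150 nM in 25 mM Hepes, 0.01% Triton X-100, pH 7.0, preincubated 15 min at room temperature with compound. Reaction started with 40 uM arachidonic acid, 30 min at room temperature. Hydroperoxide measured by Fe-xylenol orange, 573/405 nm absorbance ratio.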
ATXN2 expr inh: reduces ATXN2 reporter expression in HEK-293 cells. AID 1745845. Potency, µM (series often up to 57 µM), for inactives: at the top dose activity change, negative = inhibition, usual class: inhibitors. 0.72% of 360,000 active. HEK-293 ATXN2-luciferase reporter, luminescence, 24 h; note: % is set by controls: 0 for no effect and ±100 for the full control effect; nearly all actives have a fitted effect of over 55% in size
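ATXN2-luciferase reporter cells (luciferase flanked by upstream and downstream ATXN2 gene portions) were treated 24 h at 37 °C with compounds at up to 57 uM. SteadyGlo luminescence gave expression; GF-AFC fluorescence gave viability.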
* marks the source's active call; other numbers are inactive results; i = inactive; u = inconclusive; x = no result shown; ! = not active in a repeat; [ ] = another dose, or the depositor's remark. In the library only some 2.7% were active in any assay of this set; here they are far more common. Calls come from the whole dose curve; as a rule, active = well fitted curve in the direction sought with a large enough effect; inconclusive = small, poorly fitted or top-dose-only effect, or another doubt; inactive = no such curve, though single readings can be large; an effect the other way counts as inactive or inconclusive. Potency is the fitted concentration of half-maximal effect.

SMILES	TGFb SMAD3 inh	S2 tox	HepG2 viability	12-LOX inh	ATXN2 expr inh
COc1cc([C@@H]2c3cc4c(cc3[C@@H](O[C@@H]3O[C@@H]5CO[C@@H](c6cccs6)O[C@@H]5[C@H](O)[C@@H]3O)[C@H]3COC(=O)[C@H]23)OCO4)cc(OC)c1O	x	x	x	-0.5%[57.4 µM]	0.172µM*
O=C(NCc1cc(C(F)(F)F)ccc1Cl)c1cccc2c1C(=O)c1ccc(N3CCC(N4CCCCC4)CC3)cc1S2(=O)=O	u	u	15.8µM*	u	25.1µM*
Cc1cc(-c2nsc(=O)o2)c(S(C)(=O)=O)s1	14.1%	x	-2.3%	8.91µM*	x
Nc1nc(CN2CCN(C(=O)c3cc(F)cc(F)c3)CC2)nc2ccccc12	x	x	x	77.9%	x
O=C(CCSCc1cnn(-c2ccccc2)c1-n1cccc1)NCc1ccc(Cl)cc1	15.8µM*	x	-27.2%	u	x
COc1ccc(NC(=S)NNc2ccc([N+](=O)[O-])cc2S(=O)(=O)Nc2ccc(C)cc2C)cc1	u	u	-31.0%	22.4µM*	-36.4%
CC(=O)c1sc(NC(=O)CCCc2nc3ccccc3c(=O)[nH]2)nc1-c1ccccc1	20µM*	i	11.2µM*	16.8%	x
Cc1ccc2c(C)c(C(=O)O)oc2c1	x	x	x	-39.4%	x
O=[N+]([O-])c1cnc(NS(=O)(=O)c2ccccc2[N+](=O)[O-])s1	x	x	x	39.8µM*	x
COc1ccc(SC[C@H](C)CN2CC[C@H](C(C)(C)C)CCC2=O)cc1	u	u	20µM*!	u	u
CCc1nc2c(OCCC3CCCCC3)cccn2c1N(C)C(=O)C1CC1	-25.7%	x	3.5%	x	-32.6%
CCCCCCNC(=O)c1cccc2ncccc12	x	x	x	-34.2%	x
Cc1ccc(-c2csc3nc4cc(C(N)=O)ccc4c(=O)n23)cc1	9.7%	i	-11.5%	17.8µM*	-15.8%
CCCCC/C=C/C1=CC(=O)C[C@H](c2ccc(OC)c(OC)c2)C1	u	u	-18.1%	-12.8%	22.4µM*
CCCCN(Cc1ccccc1)c1ccc(C(=O)O)cc1NS(=O)(=O)c1ccc(C(C)=O)cc1	x	x	x	5.62µM*	x
O=C1CCSc2ccc(C(=O)NNC(=S)NCc3ccccc3)cc2N1	x	x	x	13.9%	x
Cc1ccccc1N=C(NOCc1ccc(Cl)cc1Cl)c1nonc1N	12.8%	u	-0.6%	u	u
O=C(Nc1ccccn1)c1onc2c1CCCC2	0.0%	i	5.01µM*	2.2%	u
Cc1ccc(-c2nnc(Nc3cccc(O)c3)c3ccccc23)cc1S(=O)(=O)N1CCN(C)CC1	-21.9%	u	0.0%	-0.3%	-9.9%
Cc1ccccc1Nc1ccc([N+](=O)[O-])cn1	u	i	-11.0%	7.6%	7.8%
CCc1ccc(-c2cc(C)no2)cc1S(=O)(=O)NCCCN1CCN(c2ccccc2)CC1	17.8µM*	u	-21.4%	0.0%	u
COc1cc(/C=C2/C(=O)NN(c3ccc(Cl)c(Cl)c3)C2=O)cc([N+](=O)[O-])c1O	-8.3%	i	3.9%	35.5µM*	-0.6%
COC(=O)c1ccc(NCc2c(O)ccc(O)c2Br)cc1Cl	u	x	-24.3%	0.891µM*	u
CCCc1c(C)nc2ccc(Cl)cc2c1-c1ccccc1	x	x	x	1.78µM*	x
O=C(CSc1nnc(-c2cccs2)n1C1CC1)N1CCc2ccccc2C1	x	x	x	10.4%	x
SMILES	TGFb SMAD3 inh	S2 tox	HepG2 viability	12-LOX inh	ATXN2 expr inh
COC(=O)CNC(=O)C(C)(C)c1cccc(C(F)(F)F)c1	x	x	x	-13.6%	x
CNC(=S)N/N=C/c1cn(Cc2c(F)cccc2Cl)c2ccccc12	6.2%	u	-3.5%	25.1µM*	-8.9%
O=C(Cc1cn2ccsc2n1)N1CCCn2nc(C(O)C3CC3)cc2C1 (centres undefined)	x	x	x	44.7µM*	x
CC(C)(C)NC(=S)NC(=O)C12CC3CCC(CC(C3)C1)C2	-5.4%	i	-26.9%	22.4µM*	-6.6%
Oc1c(C(c2ccc(Cl)cc2)N2CCCC2)cc(Cl)c2cccnc12 (centres undefined)	4.2%	i	6.1%	u	x
C[C@@H]1CN([C@@H](C)CO)C(=O)c2cc(NC(=O)Nc3ccc(F)cc3)ccc2O[C@@H]1CN(C)Cc1ccc(Oc2ccccc2)cc1	u	25.1µM*	15.8µM*	u	0.0%
O=C(Nc1ccccc1)N1CCOC(CN(C(=O)c2ccco2)C2CCCC2)C1 (centres undefined)	x	x	x	0.6%	x
O=[N+]([O-])c1ccc(O/N=[N+](\[O-])N2CCN(c3ccccc3)CC2)c([N+](=O)[O-])c1	11.2µM*	x	-25.0%	x	x
COc1ccc(-c2cc3ccccc3oc2=O)cc1NC(=O)c1ccc(Br)o1	-8.6%	u	-45.2%	481.3%	7.9%
O=C(NC(c1ccccc1)c1c(O)ccc2ccccc12)c1ccccc1Cl (centres undefined)	u	i	-76.6%	-28.9%	u
Clc1ccc(-c2noc(CCc3nc4ccccc4[nH]3)n2)cc1	x	x	x	15.1%	x
CC(=O)CNC(C)(C)C(C)=O	x	x	x	-27.3%	x
COc1ccc(NC(=O)C(=O)NCCC2CCCCN2S(=O)(=O)c2ccc(F)cc2)cc1 (centres undefined)	-17.0%	i	4.1%	0.2%	2.51µM*
CCN1CCN(c2ccc(Cl)cc2NC(=O)c2ccco2)CC1	18.6%	i	-18.6%	4.0%	x
CCCCCCCCCCS(=O)CCCl (centres undefined)	x	x	x	6.8%	x
COC(=O)c1ccc(C)c(NC(=O)CCNC(=O)c2ccc([N+](=O)[O-])cc2)c1	-4.4%	i	4.47µM*	-9.3%	7.9%
C/C(=N\NC(=O)c1ccccc1NC(=O)c1ccc(Cl)cc1)c1ccncc1	3.7%	i	1.26µM*	7.5%	x
CSc1ccccc1NC(=O)c1csc(C)c1C	x	x	x	0.0%	x
COc1ccc(NC(=O)c2cc([N+](=O)[O-])ccc2O)cc1	11.2µM*	u	10µM*	-5.5%	x
COCc1c(C(=O)OCC(=O)NCC2CCCO2)sc2cccc(F)c12 (centres undefined)	x	x	x	0.0%	x
Cc1c(Cl)c(CSc2nnc3ccc(C(F)(F)F)cn23)nc2ccccc12	x	x	x	-0.6%	x
O=C(NC(c1ccccc1)c1ccccc1)C12CC3CC(CC(O)(C3)C1)C2	x	x	x	12.0%	x
O=C(NC1CC1)[C@@H]1CN(Cc2cc(F)c(F)cc2F)C[C@H]1CO	x	x	x	30.1%	x
C=CCN=c1scc(-c2ccc3c(c2)NC(=O)CO3)n1/N=C(\C)c1ccccn1	11.2µM*	i	-42.2%	0.0%	u
Cc1ccc(-c2cnc(CCC(=O)Nc3cccc(Cl)c3)o2)cc1C	x	x	x	4.6%	x
Cc1ccc2c(c1)c1c(n2CC(O)Cn2nc(C)c(Br)c2C)CCCC1 (centres undefined)	u	i	20µM*	-19.8%	-22.6%
CCOc1ccc(CNC(=O)c2ccc3c(c2)sc2nc(-c4ccc(OC)cc4)cn23)cc1	-11.5%	x	2.4%	-29.0%	x
CCCN1C(=O)/C(=c2\sc3nc(=O)c(Cc4ccc(C)cc4)nn3c2=O)c2ccccc21	-2.5%	i	-6.9%	50.1µM*	-10.0%
Cc1ccc(NC(=S)NCCSc2ccc(Cl)cc2)c(C)c1	0.0%	i	0.1%	u	-8.2%

Screens from PubChem BioAssay.
